Assay outcomes from PubChem.
The entries come from a sample that favours hits as a whole.
RmlC RmlD mix – inhibitors of RmlC and RmlD coupled enzymes; RmlC/RmlD coupled enzyme inhibition, 384-well mixture HTS; inhibition, % at 5.5 µM; 110,000 compounds, 0.39% hits; AID 1532; in the data active means inhibition above about 30%, passing the limit was not always enough; inconclusive means no clear call, values can overlap the other calls
HIV RNase H inh-1 – inhibitors of HIV-1 reverse transcriptase RNase H; inhibition, % at 10 µM; 65,000 compounds, 1.9% hits; P04585; RT-RNase H RNA/DNA duplex cleavage, fluorescence; in the data active means inhibition above about 50%
HIV RNase H inh-2 – confirmation of HIV-1 reverse transcriptase RNase H inhibitors; shares compounds with HIV RNase H inh-1; Recombinant RT RNase H, fluorescent RNA/DNA duplex cleavage; inhibition, % at 10 µM; 1,000 compounds, 39% hits; AID 651; in the data active means inhibition above about 48%; inconclusive means no clear call, values can overlap the other calls
* = called active by the depositor; ? = inconclusive; . = no result given.

SMILES	RmlC RmlD mix	HIV RNase H inh-1	HIV RNase H inh-2
C=CCOC(=O)COc1ccc2c(C)c(CC)c(=O)oc2c1	9.8	-12.9	.
Cc1cc(C)c(C#N)c(SCC(=O)C(C)(C)C)n1	8.1	.	.
CCCOc1ccc2c(C)c(CC(=O)OC)c(=O)oc2c1	-8.5	-10.2	.
O=C(CSCC(=O)N1CCCc2ccccc21)Nc1nc(-c2ccccc2)cs1	-30.6	.	.
CCn1ncc(C2=NOC(C(=O)NCc3ccccc3)C2)c1C (centres undefined)	-8.8	50.2*	26.1
N#Cc1cc2c([nH]c1=S)CCCCCC2	21.1	80.7*	45.5
C/C(Cl)=C/Cn1c(SCc2ccc(Cl)cc2)nc2c1c(=O)[nH]c(=O)n2C	1.5	35.4	.
COc1ccc(NC(=O)CSc2nc3sc(C)c(C)c3c(=O)n2Cc2ccco2)cc1	6.3	-15.3	.
O=C(c1ccco1)N1CCN(C(=O)c2snc3ccc(Cl)cc23)CC1	7.8	86.4*	-3.1
CC1(c2nnc(-c3cccc(Cl)c3)o2)CC(c2cccnc2)=NO1 (centres undefined)	-13.6	.	.
O=C(c1cc(-c2ccc(Cl)cc2Cl)on1)N1CCN(C(=O)c2ccco2)CC1	1.1	.	.
COc1ccc(OC)c(C2CC(=O)N3CN(c4cccc(Cl)c4)CSC3=C2C#N)c1 (centres undefined)	-10.9	-7.7	.
CCCOc1ccc(C2c3c(oc4ccccc4c3=O)C(=O)N2CCCN2CCOCC2)cc1 (centres undefined)	-9.5	-0.2	.
CS(=O)(=O)N(CC(=O)NCc1ccc2c(c1)OCO2)Cc1ccccc1	11.3	-7.5	.
Cc1cc2nc(-c3ccc(SCC(=O)N4CCN(C(=O)c5ccco5)CC4)nc3)[nH]c2cc1C	32.1	74.0*	45.0
COc1cc(-c2nn3c(-c4ccccc4)nnc3s2)cc(OC)c1OC	15.3	-5.5	.
C=CCOC(=O)C1=C(C)NC(SCC)=C(C#N)C1c1ccc(Cl)cc1 (centres undefined)	4.7	.	.
Cc1c(CCCC(=O)O)sc(N)c1C(=O)c1cccc(C(F)(F)F)c1	5.9	.	.
Clc1ccc(Cl)c(OCc2cc(-c3ccccc3Cl)on2)c1	-12.7	.	.
O=C(CCCn1c(=O)[nH]c2ccccc2c1=O)N1CCN(c2ccccn2)CC1	.	-10.5	.
N#Cc1c(NC(=O)c2ccncc2)sc2c1CCC2	15.0	63.6*	24.9
COc1ccc(C2C(C#N)=C(N)N3C(=C2C#N)Sc2ccccc23)cc1 (centres undefined)	-11.9	86.6*	60.4*
CCCSc1nc(C)c(-c2csc(C(C#N)=C3CCCC3)n2)cc1C#N	20.8	58.0*	3.6
NS(=O)(=O)c1ccc(CCNC(=O)C2Cc3ccccc3CN2C(=O)c2ccco2)cc1 (centres undefined)	7.9	.	.
COCCn1nnnc1C(c1ccc(O)c(OC)c1)N1CCc2ccccc2C1 (centres undefined)	-7.6	61.2*	-2.9
SMILES	RmlC RmlD mix	HIV RNase H inh-1	HIV RNase H inh-2
CSc1nnc(-c2ccco2)c(-c2ccco2)n1	8.1	76.8*	43.3
COc1cc(C(=O)Nc2cc(-c3nc4cc(C)ccc4o3)ccc2C)cc(OC)c1OC	.	7.6	.
COC(C[C@H]1O[C@H]1C(=O)COCc1ccccc1)OC	-11.7	.	.
Cc1cc(C(=O)NCCCn2ccnc2)cs1	-11.2	-5.1	.
COC(=O)c1ccc2c(=O)n(CC3CCCO3)c(SCC(=O)Nc3ccccc3Cl)nc2c1 (centres undefined)	14.7	.	.
COc1ccc(-c2ccc3oc(-c4ccc(OC)cc4)c(C#CCCO)c3c2)cc1	-182.3	.	.
CC(=O)Nc1nc(=S)ss1	2.6	64.2*	39.1
C/C=C/Cn1c(SCc2ccccc2)nc2c1c(=O)[nH]c(=O)n2C	7.7	50.3*	1.5
O=C(c1coc(=O)c(Br)c1)N1CCCc2ccccc21	29.7	2.4	.
COc1ccc(OCc2nnc(SCC(=O)N3CCCc4ccccc43)n2-c2ccc(C)cc2)cc1	-15.7	.	.
Cc1cccc(-c2nsc(SCC(=O)Nc3cc(C)on3)n2)c1	-7.0	69.6*	48.2
O=C1CC(c2ccccc2)Cc2nc(N3CCc4ccccc43)ncc21 (centres undefined)	-2.0	78.2*	93.8*
N=c1n(CCN2CCOCC2)c2ccccc2n1Cc1ccccc1Br	-10.8	-7.9	.
Cc1cccc(C)c1NC(=O)CSCC(=O)c1ccc(O)c(O)c1	4.6	87.5*	61.5*
N#Cc1cc2c(nc1SCC(=O)Nc1nccs1)CCCCC2	33.6	16.8	.
CCNC(=O)CSc1ncnc2sccc12	-4.3	.	.
c1ccc(OCc2nn3c(C4CCCCC4)nnc3s2)cc1	-2.5	63.5*	28.6
O=C(/N=C1\NC(=O)C(F)(C(F)(F)F)S1)NC1CCCCC1 (centres undefined)	-13.8	86.7*	30.0
CCOC(=O)CCc1c(C)nc(SCCN2CCCC2)c(C#N)c1C	-11.2	3.7	.
O=C(CN1C(=O)COc2ccccc21)N(Cc1ccccc1)Cc1ccccn1	-7.3	84.2*	39.4
O=C(NCCO)c1nc(NCCO)c2ccccc2n1	6.5	-14.6	.
CN(CC(=O)NCc1cccs1)S(=O)(=O)c1cccc2nsnc12	-4.6	-25.2	.
Cc1cc(Cl)cc(Br)c1OCCCN1C(=O)NC(C)(C)C1=O	-3.5	.	.
COc1ccc(N2CCN(Cc3cc(=O)oc4cc(C)c(Cl)cc34)CC2)cc1	-11.1	32.8	.
CCN(CCNC(=O)C1CCN(c2nnc(-n3cccc3)s2)CC1)c1ccccc1	12.1	2.5	.
SMILES	RmlC RmlD mix	HIV RNase H inh-1	HIV RNase H inh-2
COc1ccc(CC(=O)Nc2cc(C)c3c(=O)oc4ccccc4c3n2)cc1	6.8	8.3	.
C=C1CCN([C@@H](CC(C)C)C(=O)NCCC(C)C)S(=O)(=O)c2ccccc21	-14.3	.	.
Cc1sc(NC(=O)c2oc3ccccc3c2C)c(C#N)c1C	3.6	56.9*	82.7*
Cn1cnnc1SCC(=O)Nc1ccccc1	4.8	-4.6	.
CN1CCN(CP(=O)(N2CCOCC2)N2CCOCC2)CC1	-6.0	1.2	.
COC(=O)c1sc(NC(=O)CSc2nnnn2-c2ccc(C)cc2C)nc1C	6.7	63.8*	8.6
CCOc1ccc(C(=O)Nc2cc(C)c3c(=O)oc4ccccc4c3n2)cc1	9.5	65.4*	19.6
COc1ccc(-c2cc(C(=O)Nc3cnn(Cc4ccccc4C)c3)no2)cc1OC	16.8	86.5*	17.4
COc1cc(NC(=O)c2nccnc2C(=O)O)cc(OC)c1	7.0	-7.5	.
Nc1ccc(N2CCCCC2)cc1N1CCCCC1	.	-2.8	.
CCCCC(=O)Nc1ccc(C(=O)N2CCC(C(=O)OCC)CC2)cc1	-8.2	.	.
Cc1cc(/C=N/n2cnnc2)c(C)n1-c1cc(Cl)ccc1Cl	.	-22.7	.
CC(C)CC(=O)Nc1nc(=S)ss1	1.6	.	.
COc1cc(-c2nn3c(COc4ccccc4)nnc3s2)cc(OC)c1OC	-21.6	71.1*	29.3
CN(Cc1ccccc1)C1CC(=O)N(c2ccc(C(=O)O)cc2)C1=O (centres undefined)	3.9	77.2*	-5.5
COc1ccc(OC)c(C2CC(=O)N3CN(c4cccc(Cl)c4C)CSC3=C2C#N)c1 (centres undefined)	6.3	20.6	.
CSc1nc2cc(Oc3cccc(Cl)c3Cl)c(Cl)cc2[nH]1	-6.2	.	.
CCOC(=O)N1CCC(N2C(=O)c3ccc(C(=O)NC4CCCCCC4)cc3C2=O)CC1	.	64.1*	47.3
